Key:
Assay in all cases: DAPPL (digital affinity profiling via proximity ligation, sequencing); 10 mM Tris-HCl pH 7.5, 50 mM NaCl, 1 mM DTT, 4% glycerol, room temperature, 30 min; GST-TFs on glutathione beads, 16-mer random dsDNA library, 0.1% formaldehyde crosslink after washing; high values mean tight binding
FLI1 = biological target: T1, FLI1 (Homo sapiens, UniProt Q01543 1-452); details: protein: recombinant; tags: N-terminal GST; dsDNA, one strand shown
T1 sequence: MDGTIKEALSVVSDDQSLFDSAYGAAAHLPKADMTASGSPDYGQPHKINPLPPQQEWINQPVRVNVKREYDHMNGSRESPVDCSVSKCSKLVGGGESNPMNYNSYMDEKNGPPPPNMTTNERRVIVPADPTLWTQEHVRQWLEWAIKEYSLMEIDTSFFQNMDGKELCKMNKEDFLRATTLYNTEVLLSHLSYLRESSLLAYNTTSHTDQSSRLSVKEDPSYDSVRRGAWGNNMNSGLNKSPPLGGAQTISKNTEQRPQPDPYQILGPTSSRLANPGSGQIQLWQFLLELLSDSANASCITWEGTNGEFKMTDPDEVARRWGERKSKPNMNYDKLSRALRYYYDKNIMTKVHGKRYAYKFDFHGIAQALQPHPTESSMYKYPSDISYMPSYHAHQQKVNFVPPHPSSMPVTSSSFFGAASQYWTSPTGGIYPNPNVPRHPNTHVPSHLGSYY
How it was run: (§1)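 Yeast served to express human transcription factors as GST fusions, which were then captured on glutathione beads and labelled with DNA barcodes. Pooled with a tag-only sample, they were incubated with 200 nmole of a 16-mer random double-stranded DNA library for 30 min at room temperature in Tris/NaCl/DTT/glycerol buffer, washed, crosslinked with 0.1% formaldehyde, ligated by proximity, amplified by PCR and sequenced. Dividing each hexamer's read frequency for a factor by its frequency for the tag-only sample gives the binding signal.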

ELK1 = biological target: T2, ELK1 (Homo sapiens, UniProt P19419 1-428); details: protein: recombinant; tags: N-terminal GST; dsDNA, one strand shown
T2 sequence: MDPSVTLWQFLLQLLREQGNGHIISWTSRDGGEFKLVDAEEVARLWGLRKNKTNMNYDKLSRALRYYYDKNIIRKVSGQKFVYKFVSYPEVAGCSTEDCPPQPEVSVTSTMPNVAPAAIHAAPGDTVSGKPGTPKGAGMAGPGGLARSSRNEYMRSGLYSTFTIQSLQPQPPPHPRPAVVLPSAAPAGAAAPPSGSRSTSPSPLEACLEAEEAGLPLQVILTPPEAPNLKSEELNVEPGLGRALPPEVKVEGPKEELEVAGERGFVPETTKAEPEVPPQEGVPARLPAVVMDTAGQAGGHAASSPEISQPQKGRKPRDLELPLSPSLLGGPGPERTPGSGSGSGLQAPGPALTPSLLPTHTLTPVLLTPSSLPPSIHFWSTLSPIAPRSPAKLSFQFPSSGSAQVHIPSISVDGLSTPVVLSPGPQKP
How it was run: as §1

GABPA = biological target: T3, GABPA (Homo sapiens, UniProt Q06546 1-454); details: protein: recombinant; tags: N-terminal GST; dsDNA, one strand shown
T3 sequence: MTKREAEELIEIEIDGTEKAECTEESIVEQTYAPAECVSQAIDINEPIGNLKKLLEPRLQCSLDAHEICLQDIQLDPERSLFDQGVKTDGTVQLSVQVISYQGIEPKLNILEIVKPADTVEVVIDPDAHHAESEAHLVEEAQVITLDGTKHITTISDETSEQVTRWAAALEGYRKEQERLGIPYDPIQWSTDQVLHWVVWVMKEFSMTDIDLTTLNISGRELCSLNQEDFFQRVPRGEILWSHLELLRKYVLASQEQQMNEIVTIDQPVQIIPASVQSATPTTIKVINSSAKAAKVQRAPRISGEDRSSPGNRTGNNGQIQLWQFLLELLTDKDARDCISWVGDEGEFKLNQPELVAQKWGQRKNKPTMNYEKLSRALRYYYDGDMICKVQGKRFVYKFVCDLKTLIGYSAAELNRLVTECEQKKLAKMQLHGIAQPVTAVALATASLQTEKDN
How it was run: as §1

ERG = biological target: T4, ERG (Homo sapiens, UniProt P11308 1-479); details: protein: recombinant; tags: N-terminal GST; dsDNA, one strand shown
T4 sequence: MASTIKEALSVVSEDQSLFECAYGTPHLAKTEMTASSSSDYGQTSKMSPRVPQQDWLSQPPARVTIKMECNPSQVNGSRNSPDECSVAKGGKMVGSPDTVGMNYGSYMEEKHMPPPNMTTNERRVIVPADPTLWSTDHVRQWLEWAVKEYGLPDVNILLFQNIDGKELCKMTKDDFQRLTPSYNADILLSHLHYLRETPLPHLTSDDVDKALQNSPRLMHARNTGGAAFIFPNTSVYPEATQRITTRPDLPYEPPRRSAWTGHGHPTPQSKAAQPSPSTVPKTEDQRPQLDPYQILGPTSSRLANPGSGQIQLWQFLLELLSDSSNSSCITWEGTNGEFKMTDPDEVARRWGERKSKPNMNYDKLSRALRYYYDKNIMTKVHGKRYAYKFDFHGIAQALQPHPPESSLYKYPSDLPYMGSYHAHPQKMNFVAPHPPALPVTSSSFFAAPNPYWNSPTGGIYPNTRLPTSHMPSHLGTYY
How it was run: as §1

ELF1 = ELF1 (Homo sapiens, UniProt P32519 1-619); details: protein: recombinant; tags: N-terminal GST; dsDNA, one strand shown
ELF1, sequence (P32519 whole entry): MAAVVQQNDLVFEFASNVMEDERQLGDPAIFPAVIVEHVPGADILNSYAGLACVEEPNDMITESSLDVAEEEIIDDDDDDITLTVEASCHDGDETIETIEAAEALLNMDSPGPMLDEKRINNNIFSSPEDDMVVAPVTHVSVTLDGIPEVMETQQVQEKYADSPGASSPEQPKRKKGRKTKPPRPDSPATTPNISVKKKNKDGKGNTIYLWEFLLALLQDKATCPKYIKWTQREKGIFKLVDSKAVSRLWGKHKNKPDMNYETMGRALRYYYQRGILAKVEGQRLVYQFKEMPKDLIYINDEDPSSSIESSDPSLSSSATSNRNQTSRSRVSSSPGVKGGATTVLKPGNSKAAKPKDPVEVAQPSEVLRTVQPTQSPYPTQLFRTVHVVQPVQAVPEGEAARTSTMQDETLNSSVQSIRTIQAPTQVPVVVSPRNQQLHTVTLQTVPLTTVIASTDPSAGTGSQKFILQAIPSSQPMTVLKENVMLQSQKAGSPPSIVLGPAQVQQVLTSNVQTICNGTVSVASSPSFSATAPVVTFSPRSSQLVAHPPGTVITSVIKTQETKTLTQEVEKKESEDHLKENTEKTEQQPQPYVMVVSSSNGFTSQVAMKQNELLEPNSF
How it was run: as §1

EHF = biological target: T5, EHF (Homo sapiens, UniProt Q9NZC4 1-300); details: protein: recombinant; tags: N-terminal GST; dsDNA, one strand shown
T5 sequence: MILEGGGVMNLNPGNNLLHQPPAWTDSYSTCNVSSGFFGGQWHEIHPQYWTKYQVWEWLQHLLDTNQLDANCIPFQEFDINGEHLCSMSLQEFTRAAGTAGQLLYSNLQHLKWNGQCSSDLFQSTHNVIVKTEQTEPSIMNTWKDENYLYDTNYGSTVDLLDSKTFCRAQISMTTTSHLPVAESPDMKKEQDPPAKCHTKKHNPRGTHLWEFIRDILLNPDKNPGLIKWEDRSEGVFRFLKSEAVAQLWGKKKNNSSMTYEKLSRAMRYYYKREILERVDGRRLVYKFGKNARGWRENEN
How it was run: as §1

SPI1 = SPI1 (Homo sapiens, UniProt P17947 1-270); details: protein: recombinant; tags: N-terminal GST; dsDNA, one strand shown
How it was run: as §1

SPIB = SPIB (Homo sapiens, UniProt Q01892 1-262); details: protein: recombinant; tags: N-terminal GST; dsDNA, one strand shown
SPIB, sequence (Q01892 whole entry): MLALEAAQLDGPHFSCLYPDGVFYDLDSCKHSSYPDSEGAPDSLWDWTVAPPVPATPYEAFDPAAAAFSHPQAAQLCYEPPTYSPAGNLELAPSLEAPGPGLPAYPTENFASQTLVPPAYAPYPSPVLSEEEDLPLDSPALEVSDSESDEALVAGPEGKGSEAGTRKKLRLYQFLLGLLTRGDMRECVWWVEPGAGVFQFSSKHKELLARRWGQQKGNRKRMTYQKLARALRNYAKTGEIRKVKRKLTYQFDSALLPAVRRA
How it was run: as §1

ELK3 = biological target: T6, ELK3 (Homo sapiens, UniProt P41970 1-407); details: protein: recombinant; tags: N-terminal GST; dsDNA, one strand shown
T6 sequence: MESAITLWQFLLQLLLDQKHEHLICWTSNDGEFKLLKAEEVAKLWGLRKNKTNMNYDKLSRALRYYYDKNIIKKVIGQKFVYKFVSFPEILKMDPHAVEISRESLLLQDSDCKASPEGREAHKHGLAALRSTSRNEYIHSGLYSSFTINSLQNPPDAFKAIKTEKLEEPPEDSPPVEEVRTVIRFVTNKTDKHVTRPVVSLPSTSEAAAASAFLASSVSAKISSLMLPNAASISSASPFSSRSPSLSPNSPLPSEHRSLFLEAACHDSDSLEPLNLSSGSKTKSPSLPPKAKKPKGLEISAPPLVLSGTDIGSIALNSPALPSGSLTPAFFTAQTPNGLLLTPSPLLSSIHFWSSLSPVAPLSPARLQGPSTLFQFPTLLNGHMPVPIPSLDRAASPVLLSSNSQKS
How it was run: as §1

FEV = biological target: T7, FEV (Homo sapiens, UniProt Q99581 1-238); details: protein: recombinant; tags: N-terminal GST; dsDNA, one strand shown
T7 sequence: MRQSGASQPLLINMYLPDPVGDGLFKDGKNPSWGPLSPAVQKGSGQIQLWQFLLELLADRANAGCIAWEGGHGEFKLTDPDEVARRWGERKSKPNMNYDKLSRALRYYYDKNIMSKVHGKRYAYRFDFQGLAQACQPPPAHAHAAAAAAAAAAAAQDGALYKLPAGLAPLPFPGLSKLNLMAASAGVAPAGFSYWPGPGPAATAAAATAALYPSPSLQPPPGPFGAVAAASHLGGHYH
How it was run: as §1

ETV5 = ETV5 (Homo sapiens, UniProt P41161 1-510); details: protein: recombinant; tags: N-terminal GST; dsDNA, one strand shown
ETV5, sequence (P41161 whole entry): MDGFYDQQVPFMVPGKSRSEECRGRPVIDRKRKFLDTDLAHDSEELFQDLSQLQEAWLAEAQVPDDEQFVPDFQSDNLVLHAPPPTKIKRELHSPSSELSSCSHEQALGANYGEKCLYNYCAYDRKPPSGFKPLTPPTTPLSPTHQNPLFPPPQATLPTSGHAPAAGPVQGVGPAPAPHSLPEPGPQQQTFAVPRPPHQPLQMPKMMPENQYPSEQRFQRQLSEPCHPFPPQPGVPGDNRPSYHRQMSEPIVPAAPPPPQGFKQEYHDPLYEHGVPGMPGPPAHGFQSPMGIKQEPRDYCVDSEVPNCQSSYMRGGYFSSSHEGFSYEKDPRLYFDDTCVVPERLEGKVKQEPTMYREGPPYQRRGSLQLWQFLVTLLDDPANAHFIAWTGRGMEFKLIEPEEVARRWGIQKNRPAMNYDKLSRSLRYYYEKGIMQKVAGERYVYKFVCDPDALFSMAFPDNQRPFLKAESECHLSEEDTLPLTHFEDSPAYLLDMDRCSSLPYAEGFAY
How it was run: as §1

HSF1 = HSF1 (Homo sapiens, UniProt Q00613 1-529); details: protein: recombinant; tags: N-terminal GST; chain copies: 3; dsDNA, one strand shown
HSF1, sequence (Q00613 whole entry): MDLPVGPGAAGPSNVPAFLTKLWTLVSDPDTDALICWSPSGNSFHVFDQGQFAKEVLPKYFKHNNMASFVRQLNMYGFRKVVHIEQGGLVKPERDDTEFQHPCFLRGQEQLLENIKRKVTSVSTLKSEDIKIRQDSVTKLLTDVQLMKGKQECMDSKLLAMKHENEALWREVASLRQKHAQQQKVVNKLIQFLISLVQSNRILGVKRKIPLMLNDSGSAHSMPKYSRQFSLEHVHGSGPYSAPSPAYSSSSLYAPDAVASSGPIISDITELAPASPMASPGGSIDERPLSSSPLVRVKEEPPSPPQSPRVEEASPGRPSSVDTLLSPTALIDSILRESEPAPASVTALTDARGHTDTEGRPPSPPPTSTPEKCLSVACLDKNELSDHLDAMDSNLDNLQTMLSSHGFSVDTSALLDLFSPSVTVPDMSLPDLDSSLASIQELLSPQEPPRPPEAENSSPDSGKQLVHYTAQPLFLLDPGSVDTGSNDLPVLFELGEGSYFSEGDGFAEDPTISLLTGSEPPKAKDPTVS
How it was run: as §1

SPIC = biological target: T8, SPIC (Homo sapiens, UniProt Q8N5J4 1-248); details: protein: recombinant; tags: N-terminal GST; dsDNA, one strand shown
T8 sequence: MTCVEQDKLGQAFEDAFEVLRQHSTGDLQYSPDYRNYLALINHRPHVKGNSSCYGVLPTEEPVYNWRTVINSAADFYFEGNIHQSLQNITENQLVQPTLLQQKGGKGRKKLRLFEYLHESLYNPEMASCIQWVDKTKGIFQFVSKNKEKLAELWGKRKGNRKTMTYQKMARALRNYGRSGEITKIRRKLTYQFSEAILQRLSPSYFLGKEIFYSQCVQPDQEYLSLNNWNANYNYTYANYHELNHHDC
How it was run: as §1

ELF4 = ELF4 (Homo sapiens, UniProt Q99607 1-663); details: protein: recombinant; tags: N-terminal GST; dsDNA, one strand shown
ELF4, sequence (Q99607 whole entry): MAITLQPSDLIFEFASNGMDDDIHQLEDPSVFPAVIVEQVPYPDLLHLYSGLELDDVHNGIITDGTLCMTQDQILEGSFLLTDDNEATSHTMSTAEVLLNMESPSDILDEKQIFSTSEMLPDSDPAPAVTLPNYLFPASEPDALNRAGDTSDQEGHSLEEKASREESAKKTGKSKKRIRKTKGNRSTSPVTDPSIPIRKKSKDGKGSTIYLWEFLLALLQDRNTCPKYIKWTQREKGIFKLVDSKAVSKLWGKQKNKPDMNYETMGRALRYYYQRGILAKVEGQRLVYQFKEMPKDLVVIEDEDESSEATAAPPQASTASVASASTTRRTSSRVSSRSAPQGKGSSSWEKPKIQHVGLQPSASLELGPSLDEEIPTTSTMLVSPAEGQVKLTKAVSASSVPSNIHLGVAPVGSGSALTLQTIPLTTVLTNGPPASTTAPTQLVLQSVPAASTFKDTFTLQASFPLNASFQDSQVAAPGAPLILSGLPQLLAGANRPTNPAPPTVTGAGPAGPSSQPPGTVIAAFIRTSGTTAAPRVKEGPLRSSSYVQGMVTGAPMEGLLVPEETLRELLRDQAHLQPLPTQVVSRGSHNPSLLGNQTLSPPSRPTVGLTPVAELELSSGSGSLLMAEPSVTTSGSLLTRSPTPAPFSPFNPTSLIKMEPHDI
How it was run: as §1

ELK4 = biological target: T9, ELK4 (Homo sapiens, UniProt P28324-2 1-405); details: protein: recombinant; tags: N-terminal GST; dsDNA, one strand shown
T9 sequence: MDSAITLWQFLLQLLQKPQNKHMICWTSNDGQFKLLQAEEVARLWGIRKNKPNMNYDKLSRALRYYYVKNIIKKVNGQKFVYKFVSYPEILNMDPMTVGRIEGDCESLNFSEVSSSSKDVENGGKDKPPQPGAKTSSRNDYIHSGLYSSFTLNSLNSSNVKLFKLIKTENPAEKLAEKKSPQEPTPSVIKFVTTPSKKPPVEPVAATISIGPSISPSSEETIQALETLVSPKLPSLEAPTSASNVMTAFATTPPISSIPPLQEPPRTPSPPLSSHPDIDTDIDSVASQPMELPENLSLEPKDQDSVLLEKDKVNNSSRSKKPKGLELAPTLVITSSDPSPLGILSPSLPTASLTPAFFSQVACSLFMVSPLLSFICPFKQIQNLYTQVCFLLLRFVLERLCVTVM
How it was run: as §1

ETV2 = biological target: T10, ETV2 (Homo sapiens, UniProt O00321 1-342); details: protein: recombinant; tags: N-terminal GST; dsDNA, one strand shown
T10 sequence: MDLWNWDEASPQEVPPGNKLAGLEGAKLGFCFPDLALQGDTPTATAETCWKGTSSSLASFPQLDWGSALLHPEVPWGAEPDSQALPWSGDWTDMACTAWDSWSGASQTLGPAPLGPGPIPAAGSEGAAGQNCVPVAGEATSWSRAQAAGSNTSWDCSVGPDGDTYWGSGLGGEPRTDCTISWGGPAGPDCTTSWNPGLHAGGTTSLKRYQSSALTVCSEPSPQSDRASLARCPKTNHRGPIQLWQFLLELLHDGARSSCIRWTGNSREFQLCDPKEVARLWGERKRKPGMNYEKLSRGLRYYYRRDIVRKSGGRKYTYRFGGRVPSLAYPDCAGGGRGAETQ
How it was run: as §1

ELF3 = biological target: T11, ELF3 (Homo sapiens, UniProt P78545 1-371); details: protein: recombinant; tags: N-terminal GST; dsDNA, one strand shown
T11 sequence: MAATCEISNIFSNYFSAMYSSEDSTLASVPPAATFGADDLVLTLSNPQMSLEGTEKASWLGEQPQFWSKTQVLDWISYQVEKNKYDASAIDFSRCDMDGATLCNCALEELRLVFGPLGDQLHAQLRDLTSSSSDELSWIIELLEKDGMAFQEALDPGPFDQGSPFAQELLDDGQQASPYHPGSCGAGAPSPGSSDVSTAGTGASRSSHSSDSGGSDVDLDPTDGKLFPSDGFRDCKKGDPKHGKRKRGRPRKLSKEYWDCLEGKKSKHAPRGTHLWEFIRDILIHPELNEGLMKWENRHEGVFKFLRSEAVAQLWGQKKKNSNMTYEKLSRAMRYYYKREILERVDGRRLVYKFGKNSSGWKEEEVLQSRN
How it was run: as §1

CRX = CRX (Homo sapiens, UniProt O43186 1-299); details: protein: recombinant; tags: N-terminal GST; dsDNA, one strand shown
CRX, sequence (O43186 whole entry): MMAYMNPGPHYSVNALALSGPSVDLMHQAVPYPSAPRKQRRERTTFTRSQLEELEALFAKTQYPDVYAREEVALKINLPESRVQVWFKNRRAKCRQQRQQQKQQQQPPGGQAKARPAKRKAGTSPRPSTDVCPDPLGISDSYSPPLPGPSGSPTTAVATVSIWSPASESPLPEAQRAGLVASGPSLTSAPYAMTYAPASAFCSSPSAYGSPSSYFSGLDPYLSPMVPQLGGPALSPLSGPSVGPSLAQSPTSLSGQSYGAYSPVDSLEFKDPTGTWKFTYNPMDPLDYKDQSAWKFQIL
How it was run: as §1

ETV1 = ETV1 (Homo sapiens, UniProt P50549 1-477); details: protein: recombinant; tags: N-terminal GST; dsDNA, one strand shown
ETV1, sequence (P50549 whole entry): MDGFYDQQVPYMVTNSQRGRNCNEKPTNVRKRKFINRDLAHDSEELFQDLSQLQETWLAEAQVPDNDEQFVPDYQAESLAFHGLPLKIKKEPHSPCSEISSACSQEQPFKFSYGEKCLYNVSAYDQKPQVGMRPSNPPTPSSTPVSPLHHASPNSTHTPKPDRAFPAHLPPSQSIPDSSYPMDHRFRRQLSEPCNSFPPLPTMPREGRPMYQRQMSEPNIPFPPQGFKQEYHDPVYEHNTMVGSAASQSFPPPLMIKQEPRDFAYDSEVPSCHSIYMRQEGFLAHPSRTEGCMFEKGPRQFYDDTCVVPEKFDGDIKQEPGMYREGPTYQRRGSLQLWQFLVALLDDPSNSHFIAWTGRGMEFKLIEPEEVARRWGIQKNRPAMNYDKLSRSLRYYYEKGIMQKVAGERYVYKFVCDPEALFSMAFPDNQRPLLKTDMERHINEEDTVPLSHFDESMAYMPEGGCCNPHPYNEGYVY
How it was run: as §1

What does the source list for CAATCT?
binding signal (FLI1): 1.24 fold enrichment (6-mer frequency, TF over GST control); binding signal (ELK1): 1.18 fold enrichment (6-mer frequency, TF over GST control); binding signal (GABPA): 1.18 fold enrichment (6-mer frequency, TF over GST control); binding signal (ERG): 1.13 fold enrichment (6-mer frequency, TF over GST control); binding signal (ELF1): 1.22 fold enrichment (6-mer frequency, TF over GST control); binding signal (EHF): 1.17 fold enrichment (6-mer frequency, TF over GST control); binding signal (SPI1): 1.26 fold enrichment (6-mer frequency, TF over GST control); binding signal (SPIB): 1.23 fold enrichment (6-mer frequency, TF over GST control); binding signal (ELK3): 1.14 fold enrichment (6-mer frequency, TF over GST control); binding signal (FEV): 1.2 fold enrichment (6-mer frequency, TF over GST control); binding signal (ETV5): 1.21 fold enrichment (6-mer frequency, TF over GST control); binding signal (HSF1): 1.48 fold enrichment (6-mer frequency, TF over GST control); binding signal (SPIC): 1.19 fold enrichment (6-mer frequency, TF over GST control); binding signal (ELF4): 1.2 fold enrichment (6-mer frequency, TF over GST control); binding signal (ELK4): 1.2 fold enrichment (6-mer frequency, TF over GST control); binding signal (ETV2): 1.3 fold enrichment (6-mer frequency, TF over GST control); binding signal (ELF3): 1.19 fold enrichment (6-mer frequency, TF over GST control); binding signal (CRX): 1.42 fold enrichment (6-mer frequency, TF over GST control); binding signal (ETV1): 1.26 fold enrichment (6-mer frequency, TF over GST control)
